# Data from PubChem BioAssay (NCI).
# About 79,000 compounds went through this panel and 15% of them were active in at least one assay; those are over-represented in the sample as a whole. Unmarked numbers belong to inactive results. Active and inactive are the calls of the source. Cut-off read from the data, not from the text of the source: active = growth inhibition above about 70%; inactive = the rest.
# Tests used:
# [1] = NCI Yeast Anticancer Drug Screen. Data for the rad52 strain (AID 147);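 note: 0% = growth of vehicle-treated control cultures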; settings: S. cerevisiae rad52 mutant growth inhibition, active compounds read high
# Outline: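 Yeast strain carrying a DNA damage repair alteration was exposed to test compounds. Growth inhibition was measured relative to vehicle-treated controls.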
# [2] = NCI Yeast Anticancer Drug Screen. Data for the wt1 strain (AID 149);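 note: 0% = growth of vehicle-treated wt1 cultures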; settings: S. cerevisiae wt1 strain (SPY 50644) growth inhibition, active compounds read high
# Outline: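 wt1 strain grown with compound or vehicle; inhibition taken from the growth difference.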
# [3] = NCI Yeast Anticancer Drug Screen. Data for the rad50EPP+ strain (AID 151);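 note: 0% = growth of vehicle-treated control cultures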; settings: S. cerevisiae rad50 mutant strain, active compounds read high
# Outline: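 Yeast strain carrying rad50 alteration (rad50EPP+) exposed to compounds; growth inhibition measured relative to vehicle-treated controls.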
# [4] = NCI Yeast Anticancer Drug Screen. Data for the mgt1 strain (AID 153); settings: S. cerevisiae mgt1 mutant growth inhibition, active compounds read high
# Outline: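 Yeast mgt1 strain (DNA repair/cell-cycle alteration panel) exposed to compounds; growth inhibition measured relative to vehicle-treated controls.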
# [5] = NCI Yeast Anticancer Drug Screen. Data for the rad50 strain (AID 155);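 note: 0% = growth of vehicle-only cultures of the same strain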; settings: S. cerevisiae rad50 strain growth inhibition, active compounds read high
# Outline: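 DNA repair mutant yeast, compound exposure, growth read-out; inhibition is taken relative to vehicle.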
# [6] = NCI Yeast Anticancer Drug Screen. Data for the mec2-1 strain (AID 157); settings: S. cerevisiae mec2-1 strain, active compounds read high
# Outline: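 mec2-1 yeast strain, carrying an alteration in DNA damage repair or cell cycle control, was exposed to compounds; growth inhibition was measured relative to vehicle-treated controls.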
# [7] = NCI Yeast Anticancer Drug Screen. Data for the rad14 strain (AID 159);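 note: 0% = growth of vehicle-treated control cultures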; settings: S. cerevisiae rad14 strain growth inhibition, active compounds read high
# Outline: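 DNA repair-defective yeast, compound-exposed; % growth inhibition derived by comparison with vehicle-treated controls.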
# [8] = NCI Yeast Anticancer Drug Screen. Data for the sgs1 mgt1 strain (AID 161);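 note: 0% = growth of cultures given vehicle only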; settings: S. cerevisiae sgs1 mgt1 strain, active compounds read high
# Outline: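 Yeast cells carrying a defined DNA-repair defect were exposed to test compounds. Growth inhibition was measured relative to vehicle-treated controls.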
# [9] = NCI Yeast Anticancer Drug Screen. Data for the cln2 rad14 strain (AID 165);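 note: 0% = growth equal to vehicle treated cultures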; settings: S. cerevisiae cln2 rad14 strain, active compounds read high
# Outline: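 Yeast carrying cln2 and rad14 alterations (cell cycle control and DNA damage repair) were exposed to compounds. Growth inhibition was measured against vehicle-treated controls.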
# [10] = NCI Yeast Anticancer Drug Screen. Data for the bub3 strain (AID 167); settings: S. cerevisiae bub3 mutant strain, active compounds read high
# Outline: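 In this screen, a yeast mutant lacking normal mitotic checkpoint function is challenged with compound. Relative growth versus vehicle gives the inhibition value.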
# [11] = NCI Yeast Anticancer Drug Screen. Data for the wt2 strain (AID 169);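 note: 0% = growth of vehicle-treated yeast cultures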; settings: S. cerevisiae wt2 strain growth inhibition, active compounds read high
# Outline: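 Yeast cells were exposed to test compounds, and growth inhibition was measured relative to vehicle-treated controls.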
# [12] = NCI Yeast Anticancer Drug Screen. Data for the mlh1 strain (AID 171);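 note: 0% = growth of vehicle-treated control cultures of the same strain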; settings: S. cerevisiae mlh1 strain growth inhibition, active compounds read high
# Outline: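 Yeast carrying a defined genetic alteration in DNA damage repair or cell cycle control were exposed to test compounds. Growth inhibition was measured relative to vehicle-treated controls.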
# [13] = NCI Yeast Anticancer Drug Screen. Data for the sgs1 strain (AID 173);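 note: 0% = growth of vehicle-only control cultures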; settings: S. cerevisiae sgs1 mutant, active compounds read high
# Outline: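 Yeast mutant strains carrying defined defects in DNA damage repair or cell cycle control were exposed to test compounds. Growth inhibition was scored against vehicle-treated controls.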
# [14] = NCI Yeast Anticancer Drug Screen. Data for the mlh1 rad18 strain (AID 175); settings: S. cerevisiae mlh1 rad18 strain growth inhibition, active compounds read high
# Outline: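 Growth inhibition of the yeast strain was measured after compound exposure and expressed relative to vehicle-treated controls. The strain carries defined defects in DNA damage repair.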
# [15] = NCI Yeast Anticancer Drug Screen. Data for the rad18 strain (AID 177); settings: S. cerevisiae rad18 mutant growth inhibition, active compounds read high
# Outline: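 Yeast carrying a defined DNA damage repair alteration were exposed to compounds. Growth inhibition was expressed relative to vehicle-treated controls.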
# [16] = at 5.0 µM (retest, dose inferred, filed as 0.5)
# [17] = at 50.0 µM (retest, dose inferred, filed as 5.0)
smiles,measurement,setting,value
NCCCSc1ccccc1,growth inhibition,[1]; at 1.2 µM,-2%
same,growth inhibition,[1]; at 3.7 µM,-2%
same,growth inhibition,[1]; at 11.0 µM,-4%
same,growth inhibition,[1]; at 33.0 µM,-4%
same,growth inhibition,[1]; at 100.0 µM,-2%
same,growth inhibition,[2]; at 1.2 µM,-2%
same,growth inhibition,[2]; at 3.7 µM,-4%
same,growth inhibition,[2]; at 11.0 µM,-2%
same,growth inhibition,[2]; at 33.0 µM,-3%
same,growth inhibition,[2]; at 100.0 µM,-3%
same,growth inhibition,[3]; at 1.2 µM,-3%
same,growth inhibition,[3]; at 3.7 µM,-1%
same,growth inhibition,[3]; at 11.0 µM,-4%
same,growth inhibition,[3]; at 33.0 µM,-8%
same,growth inhibition,[3]; at 100.0 µM,-6%
same,growth inhibition,[4]; at 1.2 µM,-3%
same,growth inhibition,[4]; at 3.7 µM,-4%
same,growth inhibition,[4]; at 11.0 µM,-4%
same,growth inhibition,[4]; at 33.0 µM,13%
same,growth inhibition,[4]; at 100.0 µM,-1%
same,growth inhibition,[5]; at 1.2 µM,-3%
same,growth inhibition,[5]; at 3.7 µM,-2%
same,growth inhibition,[5]; [16],2%
same,growth inhibition,[5]; at 11.0 µM,-2%
same,growth inhibition,[5]; at 33.0 µM,-3%
same,growth inhibition,[5]; [17],-19%
same,growth inhibition,[5]; at 50.0 µM,-25.2%
same,growth inhibition,[5]; at 100.0 µM,-2%
same,growth inhibition,[6]; at 1.2 µM,-1%
same,growth inhibition,[6]; at 3.7 µM,0%
same,growth inhibition,[6]; [16],-8%
same,growth inhibition,[6]; at 11.0 µM,1%
same,growth inhibition,[6]; at 33.0 µM,0%
same,growth inhibition,[6]; [17],-30%
same,growth inhibition,[6]; at 50.0 µM,14.7%
same,growth inhibition,[6]; at 100.0 µM,0%
same,growth inhibition,[7]; at 1.2 µM,-2%
same,growth inhibition,[7]; at 3.7 µM,-1%
same,growth inhibition,[7]; at 11.0 µM,-1%
same,growth inhibition,[7]; at 33.0 µM,-1%
same,growth inhibition,[7]; at 100.0 µM,-1%
same,growth inhibition,[8]; [16],-11%
same,growth inhibition,[8]; [17],-6%
same,growth inhibition,[8]; at 50.0 µM,-1.9%
same,growth inhibition,[9]; [16],-3%
same,growth inhibition,[9]; [17],37%
same,growth inhibition,[9]; at 50.0 µM,34.4%
same,growth inhibition,[10]; at 1.2 µM,-2%
same,growth inhibition,[10]; at 3.7 µM,-3%
same,growth inhibition,[10]; [16],8%
same,growth inhibition,[10]; at 11.0 µM,-1%
same,growth inhibition,[10]; at 33.0 µM,-1%
same,growth inhibition,[10]; [17],78% (active)
same,growth inhibition,[10]; at 50.0 µM,-0.3%
same,growth inhibition,[10]; at 100.0 µM,-4%
same,growth inhibition,[11]; at 1.2 µM,-2%
same,growth inhibition,[11]; at 3.7 µM,-2%
same,growth inhibition,[11]; at 11.0 µM,-2%
same,growth inhibition,[11]; at 33.0 µM,-2%
same,growth inhibition,[11]; at 100.0 µM,-1%
same,growth inhibition,[12]; at 1.2 µM,-2%
same,growth inhibition,[12]; at 3.7 µM,-4%
same,growth inhibition,[12]; at 11.0 µM,-2%
same,growth inhibition,[12]; at 33.0 µM,-4%
same,growth inhibition,[12]; at 100.0 µM,-2%
same,growth inhibition,[13]; at 1.2 µM,0%
same,growth inhibition,[13]; at 3.7 µM,1%
same,growth inhibition,[13]; at 11.0 µM,2%
same,growth inhibition,[13]; at 33.0 µM,0%
same,growth inhibition,[13]; at 100.0 µM,1%
same,growth inhibition,[14]; [16],-21%
same,growth inhibition,[14]; [17],-15%
same,growth inhibition,[14]; at 50.0 µM,-4.65%
same,growth inhibition,[15]; at 1.2 µM,-1%
same,growth inhibition,[15]; at 3.7 µM,-1%
same,growth inhibition,[15]; at 11.0 µM,-8%
same,growth inhibition,[15]; at 33.0 µM,1%
same,growth inhibition,[15]; at 100.0 µM,-1%
CCOC(=O)C(Cc1c2ccccc2cc2ccccc12)(NC(C)=O)C(=O)OCC,growth inhibition,[1]; at 1.2 µM,-2%
same,growth inhibition,[1]; at 3.7 µM,-2%
same,growth inhibition,[1]; at 11.0 µM,-4%
same,growth inhibition,[1]; at 33.0 µM,-6%
same,growth inhibition,[1]; at 100.0 µM,0%
same,growth inhibition,[2]; at 1.2 µM,-1%
same,growth inhibition,[2]; at 3.7 µM,0%
same,growth inhibition,[2]; at 11.0 µM,-2%
same,growth inhibition,[2]; at 33.0 µM,-3%
same,growth inhibition,[2]; at 100.0 µM,-2%
same,growth inhibition,[3]; at 1.2 µM,0%
same,growth inhibition,[3]; at 3.7 µM,0%
same,growth inhibition,[3]; at 11.0 µM,6%
same,growth inhibition,[3]; at 33.0 µM,12%
same,growth inhibition,[3]; at 100.0 µM,10%
same,growth inhibition,[4]; at 1.2 µM,-3%
same,growth inhibition,[4]; at 3.7 µM,-2%
same,growth inhibition,[4]; at 11.0 µM,-3%
same,growth inhibition,[4]; at 33.0 µM,-18%
same,growth inhibition,[4]; at 100.0 µM,-4%
same,growth inhibition,[5]; at 1.2 µM,-6%
same,growth inhibition,[5]; at 3.7 µM,-16%
same,growth inhibition,[5]; [16],-8%
same,growth inhibition,[5]; at 11.0 µM,-22%
same,growth inhibition,[5]; at 33.0 µM,-4%
same,growth inhibition,[5]; [17],11%
same,growth inhibition,[5]; at 50.0 µM,90.2% (active)
same,growth inhibition,[5]; at 100.0 µM,-2%
same,growth inhibition,[6]; at 1.2 µM,0%
same,growth inhibition,[6]; at 3.7 µM,0%
same,growth inhibition,[6]; [16],-6%
same,growth inhibition,[6]; at 11.0 µM,-1%
same,growth inhibition,[6]; at 33.0 µM,1%
same,growth inhibition,[6]; [17],27%
same,growth inhibition,[6]; at 50.0 µM,75.5% (active)
same,growth inhibition,[6]; at 100.0 µM,-1%
same,growth inhibition,[7]; at 1.2 µM,-3%
same,growth inhibition,[7]; at 3.7 µM,-5%
same,growth inhibition,[7]; at 11.0 µM,-3%
same,growth inhibition,[7]; at 33.0 µM,-5%
same,growth inhibition,[7]; at 100.0 µM,-1%
same,growth inhibition,[8]; [16],-7%
same,growth inhibition,[8]; [17],19%
same,growth inhibition,[8]; at 50.0 µM,86% (active)
same,growth inhibition,[9]; [16],5%
same,growth inhibition,[9]; [17],41%
same,growth inhibition,[9]; at 50.0 µM,61.3%
same,growth inhibition,[10]; at 1.2 µM,-2%
same,growth inhibition,[10]; at 3.7 µM,1%
same,growth inhibition,[10]; [16],8%
same,growth inhibition,[10]; at 11.0 µM,-1%
same,growth inhibition,[10]; at 33.0 µM,0%
same,growth inhibition,[10]; [17],67%
same,growth inhibition,[10]; at 50.0 µM,88.8% (active)
same,growth inhibition,[10]; at 100.0 µM,2%
same,growth inhibition,[11]; at 1.2 µM,-2%
same,growth inhibition,[11]; at 3.7 µM,-3%
same,growth inhibition,[11]; at 11.0 µM,-4%
same,growth inhibition,[11]; at 33.0 µM,-2%
same,growth inhibition,[11]; at 100.0 µM,-2%
same,growth inhibition,[12]; at 1.2 µM,0%
same,growth inhibition,[12]; at 3.7 µM,0%
same,growth inhibition,[12]; at 11.0 µM,-3%
same,growth inhibition,[12]; at 33.0 µM,-2%
same,growth inhibition,[12]; at 100.0 µM,0%
same,growth inhibition,[13]; at 1.2 µM,-1%
same,growth inhibition,[13]; at 3.7 µM,1%
same,growth inhibition,[13]; at 11.0 µM,-1%
same,growth inhibition,[13]; at 33.0 µM,5%
same,growth inhibition,[13]; at 100.0 µM,9%
same,growth inhibition,[14]; [16],-11%
same,growth inhibition,[14]; [17],35%
same,growth inhibition,[14]; at 50.0 µM,86.9% (active)
same,growth inhibition,[15]; at 1.2 µM,-5%
same,growth inhibition,[15]; at 3.7 µM,-1%
same,growth inhibition,[15]; at 11.0 µM,-1%
same,growth inhibition,[15]; at 33.0 µM,0%
same,growth inhibition,[15]; at 100.0 µM,3%
